Values joined by “and” are separate entries in the source; they are usually repeats but may differ in a detail not shown here. Identical values can stand only once. Like-named read-outs stand apart in the source and are kept apart here.
Columns and labels:
CDKL2 = settings: concentration: 1 μM, replicates: in singlicate, n = 1
CDKL3 = settings: concentration: 1 μM, replicates: in singlicate, n = 1
CDKL5 = settings: concentration: 1 μM, replicates: in singlicate, n = 1
CHEK1 = settings: concentration: 1 μM, replicates: in singlicate, n = 1
CHEK2 = settings: concentration: 1 μM, replicates: in singlicate; n = 1
CIT = settings: concentration: 1 μM, replicates: in singlicate, n = 1
CLK1 = settings: concentration: 1 μM, replicates: in singlicate, n = 1
CLK2 = settings: concentration: 1 μM, replicates: in singlicate, n = 1
CLK3 = settings: concentration: 1 μM, replicates: in singlicate, n = 1
CLK4 = settings: concentration: 1 μM, replicates: in singlicate, n = 1
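Note: KINOMEscan kinase panel screen.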

SMILES	%Inh (CDKL2) [%]	%Inh (CDKL3) [%]	%Inh (CDKL5) [%]	%Inh (CHEK1) [%]	%Inh (CHEK2) [%]	%Inh (CIT) [%]	%Inh (CLK1) [%]	%Inh (CLK2) [%]	%Inh (CLK3) [%]	%Inh (CLK4) [%]	%Inh (CDKL2; 1 µM)	%Inh (CDKL3; 1 µM)	%Inh (CDKL5; 1 µM)	%Inh (CHEK1; 1 µM)	%Inh (CIT; 1 µM)	%Inh (CLK1; 1 µM)	%Inh (CLK2; 1 µM)	%Inh (CLK3; 1 µM)	%Inh (CLK4; 1 µM)
COc1ccc(NC(=O)c2ccc(-c3cc(-c4nnc(C)o4)ccc3C)cc2)cc1 [GW595885]	13	0	0	0	0	22	17	0	94.8	20									
C[C@@H]1CCN(C(=O)CO)C[C@@H]1N(C)c1ncnc2[nH]ccc12	2	0	0	0	1	0	3	6	0	0									
O=C(CCO)NCCn1ccc2ncnc(Nc3ccc(Oc4cccc(C(F)(F)F)c4)c(Cl)c3)c21	9	0	0	0	0	0	1	0	0	5									
Fc1cccc(COc2ccc(Nc3ncnc4sc(-c5ccc[nH]5)cc34)cc2Cl)c1 [GW707818]	14	0	0	7	21	27	29	8	0	100									
CSc1nn2c(=O)cc(N3CCOCC3)nc2n1Cc1cccc(Cl)c1Cl [GSK2347225]	27	0	8	15	0	35	40	0	100	12									
Nc1nc(-c2ccc3c(N)n[nH]c3c2)cc(N2CCCCC2)n1 [GSK2228768]	0	0	2	0	0	18	29	0	8	19									
CSc1ccc(NC2=C(c3ccccc3Cl)C(=O)NC2=O)cc1 [SB-342411]	14	0	0	0	0	23	74	88	43	53									
COC(=O)c1cccc(NC(=O)NCCNc2ccnc(Nc3ccc(F)cc3)n2)c1 [GSK1379883]	5	0	0	0	5	35	15	0	14	42									
Cl.c1ccc(Cn2ccc3cc(Nc4ncnc5ccccc45)ccc32)cc1 [GW275568]	4	8	0	2	27	5	26	10	59	0									
Cc1ccc(O)cc1Nc1cc(C(F)(F)F)nc2ccc(-c3ccncc3)cc12 [GW630823]	0	0	0	34	0	0	40	16	0	20									
Nc1nc(-c2ccc3c(N)n[nH]c3c2)cc(N2CCC[C@@H](C(=O)Nc3ccccc3)C2)n1.O=C(O)C(F)(F)F.O=C(O)C(F)(F)F [GSK2288359]	6	0	2	0	0	23	45	29	8	21									
CC(C)(C)OC(=O)NC1CCCN(c2cc(-c3ccc4c(N)n[nH]c4c3)nc(N)n2)C1 (stereo not drawn) [GSK2286096]	5	0	7	0	0	26	55	27	7	16									
Cl.Cl.c1ccc(-c2cc3ccncc3cc2OC2CCNCC2)cc1 [GSK1122999]	10	0	7	3	0	55	64	32	4	71									
COc1ccc(-c2nc3n(c2-c2ccncc2)CCC3)cc1 [SKF-104493]					0						0% and 1%	1% and 0%	2% and 0%	0% and 13%	16% and 15%	16% and 11%	0% and 6%	5% and 1%	10% and 0%
COc1cc2ncnc(Nc3ccc(OCc4ccccc4Br)c(Cl)c3)c2cc1OC.Cl [GI261590]	26	2	0	0	47	29	28	0	0	17									
c1ccc(-c2ccc3c(-c4ccnc(Nc5ccc6c(c5)OCCO6)n4)cnn3n2)cc1 [GW818941]	16	0	0	0	0	6	52	42	0	58									
Cn1ccc2ncnc(Oc3ccc(NC(=O)Nc4cccnc4)c(Cl)c3)c21	3	13	14	0	9	5	0	5	4	32									
COc1cc2c(Nc3cccc(NC(=O)c4ccccc4)c3)ncnc2cc1OCCCN1CCOCC1 [GSK223810]	3	0	0	0	0	29	10	10	0	16									
O=C(NCCCN1CCCC1=O)c1cnc(NCc2cc(Cl)ccc2Cl)nc1NC1CCNCC1	0	20	0	0	6	0	0	0	0	0									
O=C(Nc1n[nH]c2nc(-c3ccco3)c(Br)cc12)c1ccc(CN2CCCC2)cc1.O=C(O)[C@H](O)[C@@H](O)C(=O)O [SB-742352]	62	0	0	0	0	0	16	12	0	8									
CC(C)N1CCC(n2cnc(-c3ccc(F)cc3)c2-c2ccnc(N)n2)CC1 [SB-223132]	13	9	0	0	0	69	5	0	10	0									
CCc1nc(-c2cccc(N(C)S(=O)(=O)c3ccccc3)c2)c(-c2ccnc(Nc3ccc(N4CCN(C(C)=O)CC4)nc3)n2)s1 [GSK1645895]	47	0	4	7	0	31	25	12	27	0									
OCCOCCn1ccc2ncnc(Nc3ccc(Oc4cccc(Cl)c4)c(Cl)c3)c21	0	5	0	0	0	2	0	0	0	0									
C[C@H]1CC[C@@H](C(=O)Nc2ccccc2)CN1c1cc(-c2ccc3c(N)n[nH]c3c2)nc(N)n1 [GSK2283293]	17	0	0	0	0	32	18	0	0	21									
Fc1cccc(COc2ccc(Nc3ncnc4cc[nH]c34)cc2Cl)c1	14	11	15	10	13	19	7	16	10	0									
Cn1ccc2ncnc(Nc3ccc(Oc4cccc(Cl)c4)c(Cl)c3)c21	23	26	23	2	7	0	0	0	0	1									
Cl.Fc1ccccc1COc1ccc(Nc2ncnc3ccc(-c4nnc(C(F)(F)F)o4)cc23)cc1Cl [GW424170]	0	0	0	5	7	11	31	0	4	13									
O=c1cc(N2CCOCC2)nc2n(Cc3cccc(Cl)c3)ccn12 [GSK2296823]	26	0	4	18	0	10	47	1	20	24									
Clc1cc(Nc2ncnc3cc[nH]c23)ccc1OCc1ccccn1	0	31	8	14	13	18	13	0	5	7									
FC(F)(F)c1ccc(-c2cc(-c3c[nH]nc3-c3ccccn3)ccn2)cc1 [GW599550]	21	0	0	0	16	37	8	4	5	29									

— article PMC5540273 (PLoS ONE, 2017)
